Results reported in PubChem BioAssay (Tox21).
Where “and” joins values, the source holds several entries; their conditions need not be identical. Equal entries are not always repeated. Inconclusive results are not listed. Where a structure was tested more than once in an assay, its records may differ in their call. Calls of active or inactive are those of the source. Unless noted, calls follow the shape of the dose curve; as a rule, active = well fitted curve in the direction sought with a large enough effect in the repeat runs; inconclusive = weak or mixed curves; inactive = no such curve, though single readings can be large; an effect the other way counts as inactive or inconclusive.

What was measured:
[1] = qHTS assay to identify small molecule antagonists of the estrogen related receptor (ERR) signaling pathway from Tox21 library - cell viability counter screen (AID 1224834); also: nearly all actives have a fitted effect of over 30% in size
Method in brief: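 Viability readout (CellTiter-Fluor fluorescence, 30 min at 37 C) multiplexed with the ERR assay; cells treated 17.5 h at 37 C with compounds delivered in DMSO.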

[2] = biological target: Luciferin 4-monooxygenase (Photinus pyralis) (UniProt P08659); test: qHTS assay to identify small molecule inhibitors of firefly luciferase (AID 1224835); also: nearly all actives have a fitted effect of over 25% in size; also: potency is read from the fitted curve at half-maximal effect
Method in brief: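 Quantitative HTS format; KM concentrations of both substrates. Purified P. pyralis FLuc activity quantified from luminescence images.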

[3] = qHTS assay to identify small molecule agonists of the constitutive androstane receptor (CAR) signaling pathway - cell viability counter screen (AID 1224836); also: series mostly up to about 92 µM; nearly all actives have a fitted effect of over 45% in size
Method in brief: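 Counter screen multiplexed with the CAR reporter readout: HepG2 cells co-transfected with hCAR and the CYP2B6-2.2kb construct receive a 15-concentration compound series and 0.75 uM PK11195 (final), then CellTiter-Fluor fluorescence is read after 23 h.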

[4] = qHTS assay to identify small molecule antagonists of the constitutive androstane receptor (CAR) signaling pathway - cell viability counter screen (AID 1224837); also: series mostly up to about 92 µM; nearly all actives have a fitted effect of over 45% in size
Method in brief: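 Fluorescence from CellTiter-Fluor served as the viability signal. Human hepatoma HepG2 cells stably bearing hCAR and CYP2B6-2.2kb received compound plus CITCO (50 nM final) for 23 hr.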

[5] = biological target: Nuclear receptor subfamily 1 group I member 3 (Homo sapiens) (UniProt Q14994); test: qHTS assay to identify small molecule antagonists of the constitutive androstane receptor (CAR) signaling pathway (AID 1224838);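 also: HepG2 cells stably expressing hCAR with CYP2B6 luciferase reporter stimulated by CITCO; nearly all actives have a fitted effect of over 40% in size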
Method in brief: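 Quantitative HTS in double-stable HepG2-CYP2B6-hCAR cells. After 4 h plating, cells get compound (15 concentrations) and CITCO at 50 nM final, incubate 24 h at 37 C, then ONE-Glo luminescence is read.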

[6] = biological target: Nuclear receptor subfamily 1 group I member 3 (Homo sapiens) (UniProt Q14994); test: qHTS assay to identify small molecule agonists of the constitutive androstane receptor (CAR) signaling pathway (AID 1224839); also: nearly all actives have a fitted effect of over 15% in size; also: potency is read from the fitted curve at half-maximal effect; as to activation: series mostly up to about 92 µM
Method in brief: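 A 15-concentration quantitative screen uses HepG2 cells co-transfected stably with human CAR and CYP2B6-2.2kb reporter. Treatment lasts 24 h with 0.75 uM PK11195 final present; ONE-Glo luminescence is the signal.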

[7] = qHTS assay to identify small molecule antagonists of the estrogen related receptor signaling pathway with the pleiotropic PPARgamma coactivator (PGC) from Tox21 10K library - cell viability counter screen (AID 1224840; active = well fitted cell-killing curve with a large enough effect in the repeat runs, not every such curve was filed as active; also: nearly all actives have a fitted effect of over 40% in size)
Method in brief: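 Compounds in DMSO, alongside positive and negative controls, were pinned onto PGC/ERR cells (2,000 per well). Exposure lasted 17.5 hours at 37 C, followed by a 30-minute CellTiter-Fluor incubation and fluorescence reading.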

[8] = qHTS assay to identify small molecule antagonists of the estrogen related receptor signaling pathway with the pleiotropic PPARgamma coactivator (PGC) from Tox21 10K library (AID 1224841; call rule not given here; also: actives are mostly falling curves and most rising ones were filed inactive; nearly all actives have a fitted effect of over 50% in size; also: potency is read from the fitted curve at half-maximal effect)
Method in brief: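 Compound exposure ran 18 hours at 37 C in PGC/ERR cells (2,000/well) that had first rested 6 hours in a 37 C/5% CO2 incubator. Luciferase activity was then detected with One-Glo after a 30-minute room-temperature step.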

[9] = qHTS assay to identify small molecule agonists of the estrogen related receptor signaling pathway with the pleiotropic PPARgamma coactivator (PGC) from Tox21 10K library (AID 1224842); also: nearly all actives have a fitted effect of over 15% in size
Method in brief: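 PGC/ERR reporter cells (NTP line) were seeded 2,000 per well, rested 6 h at 37 C/5% CO2, then pin-dosed with compounds in DMSO for 18 h at 37 C; luciferase read by One-Glo luminescence after 30 min at room temperature.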

[10] = biological target: Thyrotropin receptor (Homo sapiens) (UniProt P16473); test: qHTS assay to identify small molecule agonists of the thyroid stimulating hormone receptor (TSHR) signaling pathway (AID 1224843; calls by dose curve; also: nearly all actives have a fitted effect of over 45% in size)
Method in brief: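 Cell line HEK293 with TSHR; density 800/well. Exposure 30 min RT. Readout HTRF cAMP (cAMP-d2/anti-cAMP-cryptate), 1 h RT before reading.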

[11] = qHTS assay to identify small molecule agonists of the hypoxia (HIF-1) signaling pathway - cell viability counter screen (AID 1224844; calls by dose curve; also: nearly all actives have a fitted effect of over 50% in size)
Method in brief: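 Luminescent ATP content (CellTiter-Glo, 30 min, room temperature) served as the viability measure in HRE-bla ME-180 cells exposed to compounds for 17 hrs in low-serum medium (0.5% dialyzed FBS).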

[12] = qHTS assay to identify small molecule agonists of H2AX (AID 1224845; active = well fitted activation curve with a large enough effect in the signal ratio in the repeat runs, not every such curve was filed as active; the % refers to the signal ratio)
Method in brief: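 Wild-type CHO-K1 cells plated overnight, then exposed 3 hr at 37C to compounds at 15 concentrations (0.76% DMSO). Lysed, then HTRF anti-pH2AX(S139)-cryptate/anti-H2AX-d2 detection after 24 hr at room temperature; emissions 665 and 620 nm.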

[13] = qHTS assay to identify small molecule agonists of the hypoxia (HIF-1) signaling pathway (AID 1224846; active = well fitted activation curve with a large enough effect in the signal ratio in the repeat runs, not every such curve was filed as active; the % refers to the signal ratio)
Method in brief: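 Measured by blue/green FRET after loading CCF4-AM: beta-lactamase expressed from a hypoxia response element in ME-180 cells. Test agents were delivered in DMSO and left 17 hrs; cells had been plated 5 hrs earlier in low-serum (0.5% dialyzed FBS) medium.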

[14] = qHTS assay to identify small molecule agonists of H2AX - cell viability counter screen (AID 1224847; calls by dose curve; also: top concentration of the series differs between compounds; nearly all actives have a fitted effect of over 30% in size)
Method in brief: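 We seed wild-type CHO-K1 cells overnight, treat them for 3 hr at 37C with compounds in 15-concentration series, and quantify remaining viability by CellTiter-Glo luminescence.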

[15] = qHTS assay to identify small molecule antagonists of the estrogen related receptor (ERR) signaling pathway from Tox21 library (AID 1224848); also: nearly all actives have a fitted effect of over 50% in size
Method in brief: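 Screening used an ERR reporter line supplied by NTP, exposed for 18 h at 37 C to library compounds delivered in DMSO. Signal was luciferase luminescence developed with ONE-Glo at room temperature for 30 min.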

[16] = qHTS RealTime-Glo MT Cell Viability Assay in HepG2 cells - 24 hour (AID 1224867); also: nearly all actives have a fitted effect of over 50% in size
Method in brief: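 Cells + NanoLuc/prosubstrate dispensed (600 cells/well) → 5 h at 37 C/5% CO2 → compounds in DMSO transferred → 40 h incubation at 37 C, luminescence read at 0, 8, 16, 24, 32, 40 h.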

[17] = qHTS RealTime-Glo MT Cell Viability Assay in HEK293 cells - 32 hour (AID 1224868); also: nearly all actives have a fitted effect of over 50% in size; also: potency is read from the fitted curve at half-maximal effect
Method in brief: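 Tox21 10K qHTS, HEK293, 600 cells/well, RealTime-Glo reagent co-dispensed with cells; 5 h preincubation, compound by pintool, 37 C, luminescence at 0–40 h.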

[18] = A CellTox Green Cytotoxicity Assay to monitor cytotoxicity in HEK293 cells - 0 hour (AID 1224869); also: nearly all actives have a fitted effect of over 50% in size
Method in brief: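 Each value comes from one timepoint of a single continuous run in which HEK293 cells with CellTox Green were exposed to compound for up to 40 h at 37 C, dye fluorescence rising with cell death.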

[19] = qHTS RealTime-Glo MT Cell Viability Assay in HepG2 cells - 40 hour (AID 1224870); also: nearly all actives have a fitted effect of over 50% in size
Method in brief: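 HepG2 cells mixed with RealTime-Glo MT reagents (NanoLuc plus cell-permeant prosubstrate) were seeded at 600 cells/well, incubated 5 h at 37 C/5% CO2, then pinned with compounds in DMSO; nonlytic luminescence tracked viability during 40 h treatment.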

Measured: Potency

Luciferin 4-monooxygenase (Photinus pyralis), sequence (P08659 whole entry, looked up): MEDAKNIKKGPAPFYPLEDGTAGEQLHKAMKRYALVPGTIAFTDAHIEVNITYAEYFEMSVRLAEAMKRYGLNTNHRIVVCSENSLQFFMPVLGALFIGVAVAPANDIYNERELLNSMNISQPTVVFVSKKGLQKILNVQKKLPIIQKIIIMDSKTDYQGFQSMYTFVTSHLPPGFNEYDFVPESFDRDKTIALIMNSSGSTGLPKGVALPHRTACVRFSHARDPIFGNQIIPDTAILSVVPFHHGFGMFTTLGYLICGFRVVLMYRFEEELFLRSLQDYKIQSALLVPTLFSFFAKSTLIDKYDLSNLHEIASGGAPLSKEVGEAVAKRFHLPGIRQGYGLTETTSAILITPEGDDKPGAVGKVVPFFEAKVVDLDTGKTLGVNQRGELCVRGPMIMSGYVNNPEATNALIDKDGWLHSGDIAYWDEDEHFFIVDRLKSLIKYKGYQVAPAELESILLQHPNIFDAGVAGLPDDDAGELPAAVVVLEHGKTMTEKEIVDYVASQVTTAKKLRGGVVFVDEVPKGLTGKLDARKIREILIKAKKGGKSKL
Nuclear receptor subfamily 1 group I member 3 (Homo sapiens), sequence (Q14994 whole entry, looked up): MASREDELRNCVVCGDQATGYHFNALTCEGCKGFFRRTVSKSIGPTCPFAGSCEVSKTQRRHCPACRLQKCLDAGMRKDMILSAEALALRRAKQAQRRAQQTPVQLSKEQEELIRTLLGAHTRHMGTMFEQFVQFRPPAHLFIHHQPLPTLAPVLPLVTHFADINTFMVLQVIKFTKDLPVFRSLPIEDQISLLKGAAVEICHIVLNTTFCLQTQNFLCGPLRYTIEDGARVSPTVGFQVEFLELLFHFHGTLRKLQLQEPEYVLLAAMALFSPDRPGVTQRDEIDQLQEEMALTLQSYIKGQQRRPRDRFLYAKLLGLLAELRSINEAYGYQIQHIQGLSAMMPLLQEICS
Thyrotropin receptor (Homo sapiens), sequence (P16473 whole entry, looked up): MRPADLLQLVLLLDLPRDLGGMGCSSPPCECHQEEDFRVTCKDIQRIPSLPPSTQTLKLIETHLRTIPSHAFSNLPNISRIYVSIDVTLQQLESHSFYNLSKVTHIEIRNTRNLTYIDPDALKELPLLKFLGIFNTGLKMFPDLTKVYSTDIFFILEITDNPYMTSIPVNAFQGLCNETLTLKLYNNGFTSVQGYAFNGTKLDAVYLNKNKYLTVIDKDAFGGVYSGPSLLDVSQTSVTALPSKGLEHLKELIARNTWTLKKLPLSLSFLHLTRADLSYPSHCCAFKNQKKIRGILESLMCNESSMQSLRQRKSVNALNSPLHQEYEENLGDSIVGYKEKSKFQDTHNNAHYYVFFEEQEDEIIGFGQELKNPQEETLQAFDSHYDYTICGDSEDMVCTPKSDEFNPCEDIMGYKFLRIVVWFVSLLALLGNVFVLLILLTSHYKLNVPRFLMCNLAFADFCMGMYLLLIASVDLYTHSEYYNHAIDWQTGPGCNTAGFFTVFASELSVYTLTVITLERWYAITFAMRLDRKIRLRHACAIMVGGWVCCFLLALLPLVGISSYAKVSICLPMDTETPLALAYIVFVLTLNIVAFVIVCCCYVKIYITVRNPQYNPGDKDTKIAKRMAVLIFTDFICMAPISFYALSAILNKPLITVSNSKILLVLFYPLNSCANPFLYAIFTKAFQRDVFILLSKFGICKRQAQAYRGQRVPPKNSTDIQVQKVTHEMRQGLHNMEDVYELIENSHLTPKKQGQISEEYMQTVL

CC(=O)OCc1ccco1
inactive: all assays above

c1ccc(Oc2ccccc2)cc1
not listed: [8] | [9] | [15]
inactive: all other assays above

CC(C)CC(C)O (stereo not given)
not listed: [8] | [9] | [15]
inactive: all other assays above

CC1(C)NC(=O)NC1=O
inactive: all assays above

C=CC(C)CCCC(C)(C)O (stereo not given)
not listed: [8] | [9] | [15]
inactive: all other assays above

CC(C)OP(=O)(CP(=O)(OC(C)C)OC(C)C)OC(C)C
not listed: [8] | [9] | [10] | [15]
inactive: all other assays above

CCCCCCO
not listed: [8] | [9] | [15]
inactive: all other assays above

COc1cc(OC)c(C(=O)CCCN2CCCC2)c(OC)c1
not listed: [8] | [9] | [13] | [15]
inactive: all other assays above

CNC(=O)Oc1ccc2c(c1)[C@]1(C)CCN(C)[C@@H]1N2C
not listed: [8] | [9] | [13] | [15]
inactive: all other assays above

CN1C(=O)CC[C@H]1c1cccnc1
not listed: [8] | [9] | [13] | [15]
inactive: all other assays above

C=C(C)CNCC
not listed: [6]
inactive: all other assays above

CCCCCCCCCCCCCCCC(=O)OC(C)C
not listed: [8] | [9] | [10] | [15]
inactive: all other assays above

C=Cc1ccc(C)cc1
not listed: [8] | [9] | [15]
inactive: all other assays above

C[Si]1(C)O[Si](C)(C)O[Si](C)(C)O[Si](C)(C)O1
not listed: [8] | [9] | [15]
inactive: all other assays above

COc1ccc(C)cc1N
not listed: [6] | [8] | [9] | [15]
inactive: all other assays above

CC1(C)OC[C@@H]2O[C@@]3(C(=O)O)OC(C)(C)O[C@H]3[C@@H]2O1
not listed: [8] | [9] | [15]
inactive: all other assays above

NCCN1CCNCC1
not listed: [8] | [9] | [15]
inactive: all other assays above

CC(C)(C)c1cc(Cc2cc(C(C)(C)C)c(O)c(C(C)(C)C)c2)cc(C(C)(C)C)c1O
not listed: [8] | [9] | [15]
inactive: all other assays above

NCCCCCCN
not listed: [5] | [6]
inactive: all other assays above

CCNc1ccccc1
28.8 µM (active) and inactive: [2]
not listed: [8] | [9] | [15]
inactive: all other assays above

CC(CCl)OP(=O)(OC(C)CCl)OC(C)CCl (stereo not given)
38.6 µM (active) and inactive: [8]
not listed: [6]
inactive: all other assays above

CCOCCOCCOCCO
not listed: [8] | [9] | [15]
inactive: all other assays above

CCc1ccccc1CC
not listed: [5] | [6]
inactive: all other assays above

CC(=O)OCCOC(C)=O
not listed: [8] | [9] | [15]
inactive: all other assays above

O=C(O)c1ccccc1C(=O)O
not listed: [8] | [9] | [15]
inactive: all other assays above

CCCCOC(=O)c1ccc(N)cc1
active: [6] 23.7 µM
inactive and 34.7 µM (active): [2]
not listed: [8] | [9] | [13] | [15]
inactive: all other assays above

CNC(=S)N(C)C
inactive and 11.6 µM (active): [17]
not listed: [8] | [9] | [10] | [15]
inactive: all other assays above

COc1ccc([N+](=O)[O-])cc1N
not listed: [8] | [9] | [10] | [15]
inactive: all other assays above

C[C@]12CCC(=O)C=C1CC[C@@H]1[C@@H]2[C@@H](O)C[C@@]2(C)[C@H]1CC[C@]2(O)C(=O)CO
not listed: [5] | [8] | [9] | [13] | [15] | [16] | [17] | [19]
inactive: all other assays above

Nc1nc(N)nc(-c2ccccc2)n1
not listed: [8] | [9] | [15]
inactive: all other assays above

CCCCCCCO
not listed: [8] | [9] | [15]
inactive: all other assays above

Cc1ccc(C(C)C)c(O)c1
not listed: [6] | [10]
inactive: all other assays above

CC(C)CCCCCCCOC(=O)CCCCC(=O)OCCCCCCCC(C)C
not listed: [8] | [9] | [15]
inactive: all other assays above

COC(=O)CCCC(=O)OC
not listed: [8] | [9] | [15]
inactive: all other assays above

CC(=O)c1ccc(O)cc1
not listed: [8] | [9] | [15]
inactive: all other assays above

O=[N+]([O-])c1ccc2nc[nH]c2c1
not listed: [8] | [9] | [15]
inactive: all other assays above
